# Measured values as given in PubChem BioAssay (Tox21).
# Several values for one entry are separate records, joined by “and”; a condition that tells them apart may be missing. Equal entries are not always repeated. Inconclusive results are not listed. A call without a number means that no potency is given here. The source holds several records for some structures; these can differ, active in one and inactive in another. Activity calls are given as the source filed them. Unless noted, calls come from the whole dose curve; as a rule, active = well fitted curve in the direction sought with a large enough effect in the repeat runs; inconclusive = weak or mixed curves; inactive = no such curve, though single readings can be large; an effect the other way counts as inactive or inconclusive.
# Assays:
# [1] = qHTS assay to identify small molecule antagonists of the estrogen receptor alpha (ER-alpha) signaling pathway using the BG1 cell line in the presence of 0.1 nM 17-beta-estradiol - cell viability counter screen (AID 1259241); note: nearly all actives have a fitted effect of over 40% in size; note: potency is the fitted concentration of half-maximal effect
# Summary of the method: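 Estradiol-stimulated (0.1 nM) VM7Luc4E2 cells exposed to compounds 22 hr; viability measured by fluorescence of cleaved CellTiter-Fluor substrate after 30 min.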
# [2] = qHTS assay to identify small molecule antagonists of the androgen receptor (AR) signaling pathway using the MDA cell line in the presence of 0.5 nM R1881 - cell viability counter screen (AID 1259242); note: nearly all actives have a fitted effect of over 45% in size; note: potency is the fitted concentration of half-maximal effect
# Summary of the method: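 MDA-kb2 cells (human breast carcinoma, stably carrying MMTV-luciferase reporter) were exposed to compounds with 0.5 nM R1881 (final) for 16 hr at 37C, 0% CO2; viability then read as live-cell protease fluorescence (CellTiter-Fluor, 30 min) in the same wells.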
# [3] = biological target: Estrogen receptor (Homo sapiens) (UniProt P03372); test: qHTS assay to identify small molecule antagonists of the estrogen receptor alpha (ER-alpha) signaling pathway using the BG1 cell line in the presence of 0.1 nM 17-beta-estradiol (AID 1259244); note: nearly all actives have a fitted effect of over 50% in size; note: potency is the fitted concentration of half-maximal effect
# Summary of the method: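 VM7Luc4E2 cells (endogenous full-length ER-alpha, stable 4xERE-luciferase) were grown 5 days in phenol red-free medium with charcoal-stripped FBS, then exposed 22 h at 37C to compounds plus 0.1 nM (final) 17beta-estradiol; ONE-Glo luminescence read-out.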
# [4] = qHTS assay to identify small molecule HDAC inhibitors - cell viability counter screen (AID 1259365); note: nearly all actives have a fitted effect of over 50% in size; note: potency is the fitted concentration of half-maximal effect
# Summary of the method: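 After overnight seeding at 1,500 cells per well, wild-type HCT-116 cultures took up compounds in DMSO for 2hr at 37 C. Viable cell content came from luminescence with CellTiter-Glo.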
# [5] = qHTS assay to identify small molecule agonists of the sonic hedgehog signaling (Shh) pathway - cell viability counter screen (AID 1259366); note: nearly all actives have a fitted effect of over 50% in size; note: potency is the fitted concentration of half-maximal effect
# Summary of the method: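 Same-well cytotoxicity read. Gli1-Luc reporter 3T3 cells; compounds 24hr, 37C/5% CO2; CellTiter-Fluor fluorescence.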
# [6] = qHTS assay to identify small molecule antagonists of the sonic hedgehog signaling (Shh) pathway - cell viability counter screen (AID 1259367); note: nearly all actives have a fitted effect of over 55% in size; note: potency is the fitted concentration of half-maximal effect
# Summary of the method: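 Using CellTiter-Fluor, viability of Gli1-Luc reporter 3T3 cells is read by fluorescence in the wells used for the Shh luciferase assay. Treatment lasts 23 hr with conditioned medium, then reagent 1 hr at 37C.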
# [7] = qHTS assay to identify small molecule agonists of the sonic hedgehog signaling (Shh) pathway (AID 1259368; calls by dose curve; note: series mostly up to about 92 µM; nearly all actives have a fitted effect of over 15% in size)
# Summary of the method: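 NIH/3T3-derived 3T3Gli1-Luc cells carrying a stably integrated Gli1 response element–firefly luciferase reporter were plated, left 4 hr at 37 C, then given compounds in DMSO for 24 hr. Luminescence was read 30 min after adding luciferase reagent.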
# [8] = biological target: Androgen receptor (Homo sapiens) (UniProt P10275); test: qHTS assay to identify small molecule antagonists of the androgen receptor (AR) signaling pathway using the MDA cell line in the presence of 0.5 nM R1881 (AID 1259243); note: nearly all actives have a fitted effect of over 50% in size; note: potency is the fitted concentration of half-maximal effect
# Summary of the method: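 MDA-kb2 human breast carcinoma cells carrying an MMTV-luciferase reporter (AR- and GR-responsive) were plated, rested 5 hr at 37C, dosed with compounds, then stimulated with 0.5 nM R1881 (final) for 16 hr; luminescence was read after ONE-Glo.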
# [9] = qHTS assay to identify small molecule HDAC inhibitors (AID 1259364); note: nearly all actives have a fitted effect of over 45% in size; note: potency is the fitted concentration of half-maximal effect
# Summary of the method: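 Wild-type HCT-116 cells were plated overnight, exposed to compounds for 2 h at 37 °C, then given HDAC-Glo class I/II luminogenic reagent for 30 min at room temperature before luminescence was read.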
# [10] = qHTS assay to identify small molecule phospholipidosis (PLD) inducers (AID 1259344; active = well fitted curve in the direction sought with a large enough effect; an effect the other way counts as inactive or inconclusive)
# Summary of the method: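 Fluorescent phospholipid staining (LipidTOX Red) measured by automated microscopy in fixed HepG2 cells after 24 h treatment; nuclei counterstained with Hoechst 33342; amiodarone as reference inducer.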
# Chain of Estrogen receptor (Homo sapiens) (P03372 whole entry, looked up): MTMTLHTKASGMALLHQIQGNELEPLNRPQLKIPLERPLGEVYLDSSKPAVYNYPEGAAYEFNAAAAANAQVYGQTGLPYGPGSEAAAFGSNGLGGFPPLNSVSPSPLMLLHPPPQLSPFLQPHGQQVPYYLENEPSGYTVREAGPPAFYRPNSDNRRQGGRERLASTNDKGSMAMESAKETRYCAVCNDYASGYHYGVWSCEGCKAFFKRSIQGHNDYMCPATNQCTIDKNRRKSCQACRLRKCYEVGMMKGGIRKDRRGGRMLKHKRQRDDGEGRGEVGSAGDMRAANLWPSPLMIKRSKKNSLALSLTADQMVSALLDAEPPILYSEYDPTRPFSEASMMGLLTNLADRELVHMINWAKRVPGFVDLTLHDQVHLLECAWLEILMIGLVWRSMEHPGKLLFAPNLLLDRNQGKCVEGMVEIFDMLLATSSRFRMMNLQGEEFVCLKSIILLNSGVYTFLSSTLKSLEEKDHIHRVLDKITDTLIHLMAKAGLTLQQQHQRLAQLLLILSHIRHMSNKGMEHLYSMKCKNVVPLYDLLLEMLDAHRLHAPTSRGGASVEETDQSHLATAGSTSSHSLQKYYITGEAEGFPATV
# Chain of Androgen receptor (Homo sapiens) (P10275 whole entry, looked up): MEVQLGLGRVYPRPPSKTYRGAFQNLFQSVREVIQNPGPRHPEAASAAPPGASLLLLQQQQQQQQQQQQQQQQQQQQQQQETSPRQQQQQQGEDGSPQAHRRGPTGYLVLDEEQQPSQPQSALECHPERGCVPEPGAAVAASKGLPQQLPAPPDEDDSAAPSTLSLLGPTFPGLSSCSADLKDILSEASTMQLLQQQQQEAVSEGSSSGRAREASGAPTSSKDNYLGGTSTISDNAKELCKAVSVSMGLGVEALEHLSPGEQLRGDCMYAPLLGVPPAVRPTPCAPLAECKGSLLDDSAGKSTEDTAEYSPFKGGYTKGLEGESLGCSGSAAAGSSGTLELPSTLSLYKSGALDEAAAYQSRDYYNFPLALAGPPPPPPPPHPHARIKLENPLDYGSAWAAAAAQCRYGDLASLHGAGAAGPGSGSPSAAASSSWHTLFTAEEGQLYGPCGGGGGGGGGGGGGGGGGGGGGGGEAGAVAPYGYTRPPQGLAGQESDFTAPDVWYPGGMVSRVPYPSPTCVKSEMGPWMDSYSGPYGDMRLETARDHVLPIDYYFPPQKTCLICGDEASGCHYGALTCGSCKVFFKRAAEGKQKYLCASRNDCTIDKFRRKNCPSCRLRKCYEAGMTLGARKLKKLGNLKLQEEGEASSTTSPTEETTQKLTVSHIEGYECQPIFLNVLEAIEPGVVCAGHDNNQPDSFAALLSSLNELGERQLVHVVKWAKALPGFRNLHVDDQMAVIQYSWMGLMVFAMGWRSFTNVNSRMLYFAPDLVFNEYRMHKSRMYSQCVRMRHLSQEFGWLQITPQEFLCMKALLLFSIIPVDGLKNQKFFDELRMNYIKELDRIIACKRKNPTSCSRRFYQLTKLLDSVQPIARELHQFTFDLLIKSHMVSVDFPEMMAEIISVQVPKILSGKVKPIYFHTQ
SMILES,Potency [1],Potency [2],Potency [3],Potency [4],Potency [5],Potency [6],outcome [7],Potency [8],Potency [9],outcome [10],PLD induction [10]
Nc1ccc(Cl)cc1,inactive,inactive,inactive,inactive,inactive,inactive,inactive,–,–,–,–
Cc1cc(Cl)ccc1OCC(=O)O,inactive,inactive,inactive,inactive,inactive,inactive,inactive,inactive,inactive,–,–
C1CCC(NC2CCCCC2)CC1,inactive,inactive,inactive,inactive,inactive,inactive,inactive,–,–,inactive,–
Nc1ccc(-c2ccc(N)cc2)cc1,inactive,inactive,inactive,inactive,inactive,inactive,inactive,–,–,–,–
CC(=O)[O][Hg][c]1ccccc1,4.81 µM (active) and 9.69 µM (active) and 11.9 µM (active),1.92 µM (active) and 6.11 µM (active) and 2.66 µM (active),2.71 µM (active) and 6.86 µM (active) and 8.41 µM (active),3.82 µM (active) and 6.11 µM (active) and 16.8 µM (active),606 nM (active) and 1.37 µM (active) and 1.5 µM (active),1.08 µM (active) and 2.17 µM (active) and 1.33 µM (active),inactive,606 nM (active) and 2.43 µM (active) and 1.19 µM (active),21.5 µM (active) and 8.63 µM (active) and 13.3 µM (active),inactive,–
Nc1ccccc1,inactive,inactive,–,inactive,inactive,inactive,inactive,–,–,inactive,–
Nc1ccc(-c2ccc(N)c(Cl)c2)cc1Cl,inactive,inactive,48.6 µM (active),inactive,inactive and 7.18 µM (active) and 30.6 µM (active),2.27 µM (active) and 8.63 µM (active),inactive,–,inactive and 27.3 µM (active),–,–
O=P1(N(CCCl)CCCl)NCCCO1 (stereo not given),inactive,inactive,inactive,inactive,inactive,inactive,inactive,–,–,inactive,–
O=c1nc(O)n(Cl)c(=O)n1Cl,inactive,inactive,–,inactive,inactive,inactive,inactive,–,inactive,–,–
C=CCOC(Cn1ccnc1)c1ccc(Cl)cc1Cl (stereo not given),inactive,inactive,–,inactive,inactive,inactive,inactive,–,–,inactive,–
CCCC[n+]1ccccc1,inactive,inactive,–,inactive,inactive,inactive,inactive,–,inactive,–,–
OCCOc1ccccc1,inactive,inactive,inactive,inactive,inactive,inactive,inactive,–,inactive,inactive,–
COP(=O)(OC)OC=C(Cl)Cl,inactive,inactive,inactive,inactive,inactive,inactive,inactive,–,–,inactive,–
O=c1[nH]c(=O)n(Cl)c(=O)n1Cl,inactive,inactive,–,inactive,inactive,inactive,inactive,–,inactive,inactive,–
O=C(O)C(Cl)Cl,inactive,inactive,inactive,inactive,inactive,inactive,inactive,–,inactive,inactive,–
Oc1ccccc1-c1ccccc1,inactive,inactive,inactive,inactive,inactive,inactive,inactive,–,–,inactive,–
Cc1cc(-c2ccc(N)c(C)c2)ccc1N,inactive,inactive,34.4 µM (active),inactive,inactive,inactive,inactive,–,–,–,–
COCC(=O)N(c1c(C)cccc1C)C(C)C(=O)OC (stereo not given),inactive,inactive,inactive,inactive,inactive,inactive,inactive,–,–,inactive,–
COP(=O)(OC)C(O)C(Cl)(Cl)Cl (stereo not given),inactive,inactive,–,inactive,inactive,inactive,inactive,–,–,inactive,–
C[C@]12CCC(=O)C=C1CC[C@@H]1[C@@H]2CC[C@]2(C)C(=O)CC[C@@H]12,inactive,inactive,inactive,inactive,inactive,60.1 µM (active) and inactive,inactive,–,–,–,–
CCC(=O)C(CC(C)N(C)C)(c1ccccc1)c1ccccc1 (stereo not given),inactive,inactive,inactive,–,–,27.4 µM (active),inactive,inactive,inactive,–,2.52% [at 3.15 µM] (inactive)
O=C(O)C(Cl)(Cl)Cl,inactive,inactive,–,inactive,inactive,inactive,inactive,–,–,inactive,–

SMILES,Potency [1],Potency [2],Potency [3],Potency [4],Potency [5],Potency [6],outcome [7],Potency [8],Potency [9],outcome [10],PLD induction [10]
C[N+](C)(C)Cc1ccccc1,inactive,inactive,inactive,inactive,inactive,inactive,inactive,–,inactive,–,–
CC[N+](CC)(CC)CC,inactive,inactive,–,inactive,inactive,inactive,inactive,–,–,inactive,–
CC(Cl)(Cl)C(=O)O,inactive,inactive,inactive,inactive,inactive,inactive,inactive,–,–,–,–
O=C(O)CC(O)(CC(=O)O)C(=O)O,inactive,inactive,–,inactive,inactive,inactive,inactive,–,inactive,–,–
CN(C)[C@@H]1C(=O)C(C(N)=O)=C(O)[C@@]2(O)C(=O)C3=C(O)c4c(O)cccc4[C@@](C)(O)[C@H]3[C@H](O)[C@@H]12,inactive,inactive,–,inactive,inactive,inactive,inactive,–,–,inactive,–
CCNc1nc(Cl)nc(NCC)n1,inactive,inactive,inactive,inactive,inactive,inactive,inactive,–,–,inactive,–
CCCn1cc[n+](C)c1,inactive,inactive,–,inactive,inactive,inactive,inactive,–,inactive,–,–
COc1ccc(N)cc1,inactive,inactive,–,inactive,inactive,inactive,inactive,–,inactive,–,–
O=C(O)c1nc(Cl)ccc1Cl,inactive,inactive,inactive,inactive,inactive,inactive,inactive,–,inactive,–,–
CCOP(=S)(OCC)Oc1ccc2c(C)c(Cl)c(=O)oc2c1,inactive,inactive,–,inactive,inactive,inactive,inactive,–,inactive and 11.9 µM (active),inactive,–
CCCC[n+]1ccccc1C,inactive,inactive,–,inactive,inactive,inactive,inactive,–,inactive,–,–
CCCCCCCCCCCCOS(=O)(=O)O,inactive,inactive,–,inactive,inactive,inactive,inactive,–,–,–,–
CCCC[n+]1cccc(C)c1,inactive,inactive,–,inactive,inactive,inactive,inactive,–,–,–,–
CCCCCCCCCCCCn1cc[n+](C)c1,inactive,–,–,inactive,27.3 µM (active) [middle of 6 runs],31.2 µM (active) [middle of 5 runs],inactive,–,–,–,–
O=[N+]([O-])O,inactive,inactive,–,inactive,inactive,inactive,inactive,–,–,–,–
O=[N+]([O-])c1ccccc1O,inactive,inactive,–,inactive,inactive,inactive,inactive,–,–,–,–
CCCCn1cc[n+](C)c1C,inactive,inactive,–,inactive,inactive,inactive,inactive,–,inactive,–,–
CCCCCCCCCCn1cc[n+](C)c1,inactive,inactive,–,inactive,inactive,inactive,inactive,–,–,–,–
O=S(=O)(O)O,inactive,inactive,–,inactive,inactive,inactive,inactive,–,–,–,–
CCCCn1cc[n+](C)c1,inactive,inactive,–,inactive,inactive,inactive,inactive,–,–,–,–
CCn1cc[n+](C)c1C,inactive,inactive,–,inactive,inactive,inactive,inactive,–,–,–,–
N#CS,inactive,inactive,–,inactive,inactive,inactive,inactive,–,inactive,–,–

SMILES,Potency [1],Potency [2],Potency [3],Potency [4],Potency [5],Potency [6],outcome [7],Potency [8],Potency [9],outcome [10],PLD induction [10]
O=C(O)c1ccccc1O,inactive,inactive,–,inactive,inactive,inactive,inactive,–,inactive,–,–
CC[N+]1(C)CCCC1,inactive,inactive,–,inactive,inactive,inactive,inactive,–,–,–,–
CCCCCCCCCCCC(=O)O,inactive,inactive,–,inactive,inactive,inactive,inactive,–,–,–,–
CCCCCC[n+]1ccccc1,inactive,inactive,–,inactive,inactive,inactive,inactive,–,–,–,–
COc1ccccc1N,inactive,inactive,–,inactive,inactive,inactive,inactive,–,–,–,–
CCCC[n+]1ccc(C)cc1,inactive,inactive,–,inactive and 60.8 µM (active),inactive and 60.8 µM (active),inactive and 60.8 µM (active),inactive,–,–,–,–
CCCC[N+]1(C)CCCC1,inactive,inactive,–,inactive,inactive,inactive,inactive,–,–,–,–
CC(=O)O,inactive,inactive,–,inactive,inactive,inactive,inactive,–,–,–,–
CCCCCCCCn1cc[n+](C)c1,inactive,–,–,inactive,inactive,inactive,inactive,–,inactive,–,–
CCC[N+]1(C)CCCCC1,inactive,inactive,–,inactive,inactive,inactive,inactive,–,–,–,–
CCCCCCCCCCCCCCCCn1cc[n+](C)c1,–,inactive and 34.7 µM (active) and 48.7 µM (active),–,inactive,–,–,inactive,–,–,–,–
CCCC[N+]1(C)CCCCC1,inactive,inactive,–,inactive,inactive,inactive,inactive,–,inactive,–,–
O=C(O)COc1ccc(Cl)cc1Cl,inactive,inactive,–,inactive,inactive,inactive,inactive,–,inactive,–,–
Cc1cc(Cl)ccc1N,inactive,inactive,–,inactive,inactive,inactive,inactive,–,–,–,–
CCCCCCn1cc[n+](C)c1,inactive,–,–,inactive,inactive,inactive,inactive,–,inactive,–,–
CNC,inactive,inactive,–,inactive,inactive,inactive,inactive,–,–,–,–
CC[n+]1ccccc1,inactive,inactive and 30.4 µM (active),–,inactive,inactive,inactive,inactive,–,–,–,–
Oc1cccc2cccnc12,–,inactive,–,inactive,–,–,inactive,–,–,inactive,–
CCC[N+]1(C)CCCC1,inactive,inactive,–,inactive,inactive,inactive,inactive,–,–,–,–
O=C(O)CCl,inactive,inactive,–,inactive,inactive,inactive,inactive,–,inactive,–,–
CCCCCCCCCCCCCC[P+](CCCCCC)(CCCCCC)CCCCCC,–,9.73 µM (active) and 13.8 µM (active),2.74 µM (active) and 3.09 µM (active) and 3.43 µM (active),34.5 µM (active) and 69.1 µM (active) and inactive,13.7 µM (active) and 21.9 µM (active) and inactive,15.4 µM (active) and 54.9 µM (active) and inactive,inactive,–,inactive,–,–
